Inconclusive results are not listed. Calls of active or inactive are those of the source. Unless noted, calls follow the shape of the dose curve; as a rule, active = well fitted curve in the direction sought with a large enough effect in the repeat runs; inconclusive = weak or mixed curves; inactive = no such curve, though single readings can be large; an effect the other way counts as inactive or inconclusive.
What was measured:
[1] = qHTS RealTime-Glo MT Cell Viability Assay in HEK293 cells - 0 hour (AID 1224880); also: top concentration of the series differs between compounds; nearly all actives have a fitted effect of over 45% in size
How it was run: (§1)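 Luminescence readout at each listed time point; HEK293, 600 cells/well, RealTime-Glo MT reagent added with cells; compounds pinned (23 nL in DMSO) after 5 h at 37 C; continuous culture at 37 C.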

[2] = A CellTox Green Cytotoxicity Assay to monitor cytotoxicity in HEK293 cells - 32 hour (AID 1224881); also: nearly all actives have a fitted effect of over 40% in size
How it was run: (§2)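 Read-out: fluorescence of a cell-impermeant cyanine dye staining DNA of dead cells, proportional to cytotoxicity. HEK293, 600 cells/well with reagent, compound (23 nL DMSO) added after 5 h; reads at 0, 8, 16, 24, 32, 40 h.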

[3] = A CellTox Green Cytotoxicity Assay to monitor cytotoxicity in HepG2 cells - 0 hour (AID 1224882); also: nearly all actives have a fitted effect of over 35% in size
How it was run: (§3)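 HepG2, 600 cells/well premixed w/ CellTox Green; 5 h settle, 37 C/5% CO2; pintool cpd add (DMSO); 37 C, 40 h; fluorescence read at 0, 8, 16, 24, 32, 40 h.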

[4] = A CellTox Green Cytotoxicity Assay to monitor cytotoxicity in HepG2 cells - 32 hour (AID 1224883); also: nearly all actives have a fitted effect of over 50% in size
How it was run: as §3

[5] = A CellTox Green Cytotoxicity Assay to monitor cytotoxicity in HEK293 cells - 8 hour (AID 1224884); also: nearly all actives have a fitted effect of over 35% in size
How it was run: as §2

[6] = qHTS RealTime-Glo MT Cell Viability Assay in HepG2 cells - 16 hour (AID 1224885); also: nearly all actives have a fitted effect of over 50% in size
How it was run: (§4)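 Cell number in HepG2 cultures estimated from NanoLuc luminescence generated by metabolic reduction of a prosubstrate by living cells. The homogeneous, nonlytic format allowed repeated reads at 0, 8, 16, 24, 32 and 40 h of compound exposure.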

[7] = qHTS RealTime-Glo MT Cell Viability Assay in HEK293 cells - 24 hour (AID 1224886); also: top concentration of the series differs between compounds; nearly all actives have a fitted effect of over 50% in size
How it was run: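 Homogeneous bioluminescent viability format in HEK293 cells (600 cells/well). Following 5 h at 37 C/5% CO2, 23 nL compound was pintooled; the signal was measured repeatedly during 40 h incubation.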

[8] = qHTS RealTime-Glo MT Cell Viability Assay in HEK293 cells - 8 hour (AID 1224887); also: top concentration of the series differs between compounds; nearly all actives have a fitted effect of over 50% in size
How it was run: as §1

[9] = A CellTox Green Cytotoxicity Assay to monitor cytotoxicity in HEK293 cells - 16 hour (AID 1224888); also: nearly all actives have a fitted effect of over 35% in size
How it was run: as §2

[10] = qHTS RealTime-Glo MT Cell Viability Assay in HepG2 cells - 0 hour (AID 1224889); also: nearly all actives have a fitted effect of over 50% in size
How it was run: as §4

[11] = A CellTox Green Cytotoxicity Assay to monitor cytotoxicity in HepG2 cells - 8 hour (AID 1224890); also: nearly all actives have a fitted effect of over 45% in size
How it was run: as §3

[12] = qHTS assay to identify small molecule antagonists of the estrogen receptor alpha (ER-alpha) signaling pathway using the BG1 cell line in the presence of 0.1 nM 17-beta-estradiol - cell viability counter screen (AID 1259241); also: nearly all actives have a fitted effect of over 40% in size
How it was run: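 Live-cell protease activity (CellTiter-Fluor fluorescence, 30 min) was read in the same wells after VM7Luc4E2 cells had been exposed to compounds with 0.1 nM 17beta-estradiol for 22 hr at 37C.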

[13] = qHTS assay to identify small molecule antagonists of the androgen receptor (AR) signaling pathway using the MDA cell line in the presence of 0.5 nM R1881 - cell viability counter screen (AID 1259242); also: nearly all actives have a fitted effect of over 45% in size
How it was run: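 Live-cell protease fluorescence, CellTiter-Fluor, 30 min at 37C. Cells: MDA-kb2, 3,000/well, preincubated 5 hr. Compounds plus 0.5 nM R1881 final, 16 hr, 37C, 0% CO2.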

[14] = target: Androgen receptor (Homo sapiens) (UniProt P10275); test: qHTS assay to identify small molecule antagonists of the androgen receptor (AR) signaling pathway using the MDA cell line in the presence of 0.5 nM R1881 (AID 1259243); also: nearly all actives have a fitted effect of over 50% in size
Sequence of Androgen receptor (Homo sapiens) (P10275 whole entry, looked up): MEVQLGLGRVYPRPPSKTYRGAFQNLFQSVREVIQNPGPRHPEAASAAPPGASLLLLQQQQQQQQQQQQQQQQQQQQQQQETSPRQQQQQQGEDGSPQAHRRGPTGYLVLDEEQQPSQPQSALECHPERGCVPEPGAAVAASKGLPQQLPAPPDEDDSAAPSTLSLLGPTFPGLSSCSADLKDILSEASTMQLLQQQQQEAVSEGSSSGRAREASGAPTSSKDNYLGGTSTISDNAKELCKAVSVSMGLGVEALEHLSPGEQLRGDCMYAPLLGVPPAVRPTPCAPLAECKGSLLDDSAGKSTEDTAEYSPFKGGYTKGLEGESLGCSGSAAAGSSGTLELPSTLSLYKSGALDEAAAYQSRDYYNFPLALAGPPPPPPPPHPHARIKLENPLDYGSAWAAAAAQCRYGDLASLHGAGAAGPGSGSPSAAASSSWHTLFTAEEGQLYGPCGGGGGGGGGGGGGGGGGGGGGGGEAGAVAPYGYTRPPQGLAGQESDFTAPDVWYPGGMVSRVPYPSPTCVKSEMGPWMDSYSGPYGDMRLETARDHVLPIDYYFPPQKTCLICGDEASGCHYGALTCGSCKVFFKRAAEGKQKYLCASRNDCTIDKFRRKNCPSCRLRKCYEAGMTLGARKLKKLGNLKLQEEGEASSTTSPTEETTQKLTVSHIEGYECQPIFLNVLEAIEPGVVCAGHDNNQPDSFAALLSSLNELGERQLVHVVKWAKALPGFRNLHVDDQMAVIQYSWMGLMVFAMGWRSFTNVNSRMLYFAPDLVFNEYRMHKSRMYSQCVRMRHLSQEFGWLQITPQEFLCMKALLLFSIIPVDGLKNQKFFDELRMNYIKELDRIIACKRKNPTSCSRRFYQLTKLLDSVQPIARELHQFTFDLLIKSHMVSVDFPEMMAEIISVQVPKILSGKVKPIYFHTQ
How it was run: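 MDA-kb2, MMTV-luc (AR/GR elements); 3,000 cells/well; cpd + 0.5 nM R1881 final; 16 hr 37C, 0% CO2; ONE-Glo 30 min RT; luminescence.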

[15] = target: Estrogen receptor (Homo sapiens) (UniProt P03372); test: qHTS assay to identify small molecule antagonists of the estrogen receptor alpha (ER-alpha) signaling pathway using the BG1 cell line in the presence of 0.1 nM 17-beta-estradiol (AID 1259244); also: nearly all actives have a fitted effect of over 50% in size
Sequence of Estrogen receptor (Homo sapiens) (P03372 whole entry, looked up): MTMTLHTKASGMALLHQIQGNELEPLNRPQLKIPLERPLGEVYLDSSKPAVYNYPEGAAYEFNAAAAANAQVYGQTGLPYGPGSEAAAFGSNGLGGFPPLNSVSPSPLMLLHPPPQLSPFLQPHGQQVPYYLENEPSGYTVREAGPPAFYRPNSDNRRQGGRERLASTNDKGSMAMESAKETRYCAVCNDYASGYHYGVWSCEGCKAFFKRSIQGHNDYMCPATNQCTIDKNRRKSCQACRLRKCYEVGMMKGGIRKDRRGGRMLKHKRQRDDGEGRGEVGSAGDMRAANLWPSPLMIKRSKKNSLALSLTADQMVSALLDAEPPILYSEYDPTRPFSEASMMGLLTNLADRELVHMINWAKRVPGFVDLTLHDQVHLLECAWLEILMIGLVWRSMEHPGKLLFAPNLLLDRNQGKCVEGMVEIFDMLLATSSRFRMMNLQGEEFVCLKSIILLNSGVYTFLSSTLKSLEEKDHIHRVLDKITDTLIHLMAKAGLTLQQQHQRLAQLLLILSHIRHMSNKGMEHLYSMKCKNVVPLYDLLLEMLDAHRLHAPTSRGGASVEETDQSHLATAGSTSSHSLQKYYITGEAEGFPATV
How it was run: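 Luminescence after ONE-Glo (30 min, room temperature) measured ERE-luciferase activity in VM7Luc4E2 cells treated 22 h with compound and 0.1 nM final 17beta-estradiol as stimulator.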

[16] = qHTS assay to identify small molecule phospholipidosis (PLD) inducers (AID 1259344; active = well fitted curve in the direction sought with a large enough effect; an effect the other way counts as inactive or inconclusive)
How it was run: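 Cells (HepG2, 900 per well) attach for 4 h, receive LipidTOX Red and compound together, incubate 24 h at 37 C, are fixed 30 min with paraformaldehyde/Hoechst, then imaged at one site per well.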

[17] = qHTS assay to identify small molecule HDAC inhibitors (AID 1259364);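 also: wild-type HCT-116 cells with endogenous class I/II HDAC activity; top concentration of the series differs between compounds; nearly all actives have a fitted effect of over 45% in size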
How it was run: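 HCT-116 (wild type), 1,500 cells/well, overnight; compound 2 hr 37C 5% CO2; HDAC-Glo I/II reagent 30 min RT; luminescence readout.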

[18] = qHTS assay to identify small molecule HDAC inhibitors - cell viability counter screen (AID 1259365)
How it was run: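 HCT-116 (wild type), 1,500 cells/well, overnight 37C/5% CO2; compound in DMSO 2hr; CellTiter-Glo 30min RT; luminescence read.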

[19] = qHTS assay to identify small molecule agonists of the sonic hedgehog signaling (Shh) pathway - cell viability counter screen (AID 1259366); also: nearly all actives have a fitted effect of over 50% in size
How it was run: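 CellTiter-Fluor fluorescence read-out, 1 hr at 37C, added after 23hr compound exposure. Cells: 3T3 Gli1-Luc, an NIH/3T3 clone with stably integrated Gli1-Luc reporter, plated 4hr before compound.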

[20] = qHTS assay to identify small molecule antagonists of the sonic hedgehog signaling (Shh) pathway - cell viability counter screen (AID 1259367); also: nearly all actives have a fitted effect of over 55% in size
How it was run: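 Cytotoxicity was assessed in parallel with Shh reporter activity by measuring live-cell protease fluorescence (CellTiter-Fluor) in NIH/3T3 cells stably carrying Gli1-Luc, treated with compound under conditioned medium stimulation for 23 hr plus 1 hr reagent incubation.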

Measured: Potency

CCCCCN(CCCCC)C(=O)C(CCC(=O)O)NC(=O)c1ccc(Cl)c(Cl)c1 (configuration not stated)
inactive: all assays above

O=C1C(CCS(=O)c2ccccc2)C(=O)N(c2ccccc2)N1c1ccccc1 (configuration not stated)
not listed: [14]
inactive: all other assays above

CC(C)(C)CC(C)(C)N
not listed: [14] | [16]
inactive: all other assays above

COCCOC(=O)CC#N
not listed: [14] | [16] | [20]
inactive: all other assays above

NC1CCN(c2cccc(Cl)n2)CC1
not listed: [15]
inactive: all other assays above

Cc1ncc(CSSCc2cnc(C)c(O)c2CO)c(CO)c1O
inactive: all assays above

CC(C)[C@H](N)C(=O)OCCOCn1cnc2c(=O)[nH]c(N)nc21
not listed: [14]
inactive: all other assays above
